Laboratory results reported in PubChem BioAssay (NCATS).
Values without a mark were called inactive. Records with an inconclusive call do not appear. The list shows a part of the results. Activity calls are given as the source filed them. Unless noted, calls follow the shape of the dose curve; as a rule, active = well fitted curve in the direction sought with a large enough effect; inconclusive = small, poorly fitted or top-dose-only effect, or another doubt; inactive = no such curve, though single readings can be large; an effect the other way counts as inactive or inconclusive.

target: Mitogen-activated protein kinase 10 (Mus musculus) (UniProt Q61831); test: JNK3 AlphaScreen Assay (AID 530; active = well fitted curve in either direction with a large enough effect, not every such curve was filed as active;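 also: kinase came from lysate of stimulated human HepG2 cells; signal reports phosphorylation of biotinylated GST-cJun 1-79 at Ser73 with 10 µM ATP; % is scaled to controls: 0 for no effect and ±100 for the full control effect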); details: JNK3 lysate, c-Jun phosphorylation; series mostly up to 57.1 µM; activity change, negative = inhibition: at the top concentration
Summary of the method: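 Kinase buffer: 20 mM Tris-HCl pH 7.6, 10 mM MgCl2, 1 mM DTT, 0.1 mM Na3VO4, 0.01% Tween-20; ATP 10 uM. Substrate biotin-GST-cJun(1-79), enzyme from activated HepG2 lysates. Detection by Ser73 phospho-antibody AlphaScreen.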

Row | Structure (SMILES) | activity change, negative = inhibition
1 | CC(=O)N1[C@H](C)C=C[C@]1(Cc1ccccc1)C(=O)NCc1ccccn1 | -1.34%
2 | COC(=O)CNC(=O)C1(CC(C)C)C=CCN1C(=O)c1ccccc1 (centres undefined) | 2.13%
3 | COCCNC(=O)C1(CC(C)C)C=CCN1C(=O)c1ccccc1 (centres undefined) | 1.23%
4 | COc1ccc(CNC(=O)C(C)Cc2ccccc2)cc1O (centres undefined) | 30.9%
5 | COCCNC(=O)C1(CC(C)C)C=CCN1C(=O)OC (centres undefined) | -0.901%
6 | CC(=O)N1CC=CC1(C)C(=O)O (centres undefined) | 7.06%
7 | CCCCCCN(C(=O)CCCCCN1C(=O)NC(c2ccc(-c3ccccc3)cc2)C(C(=O)OCc2ccccc2)=C1C)C(C(=O)NCCCC)c1cccc(C(=O)OC)c1 (centres undefined) | -6.98%
8 | CNC(=O)C1(C)C=CC2(CCCCC2)N1C(C)=O (centres undefined) | -0.414%
9 | CC(=O)N1[C@H](C)C=C[C@]1(Cc1ccccc1)C(=O)O | 0.00632%
10 | COCCNC(=O)[C@H](C)/C=C/C(NC(=O)OCc1ccccc1)c1ccc(C(=O)OC)cc1 (some centres undefined) | -1.21%
11 | CC1=C(C(=O)OCc2ccccc2)C(c2ccc(C(F)(F)F)cc2)NC(=O)N1CCCCCC(=O)O (centres undefined) | -1.14%
12 | CC(=O)N1CC=CC1(C)C(=O)NCC1CC1 (centres undefined) | -8.66%
13 | CCCCNC(=O)C(c1ccc(OCC(=O)OC)c(C(=O)OC)c1)N(CCOC)C(=O)CCCCCN1C(=O)NC(c2ccc(-c3ccccc3)cc2)C(C(=O)OCc2ccccc2)=C1C (centres undefined) | -17.1%
14 | CC1=C(C(=O)OCc2ccccc2)C(c2ccc(C3CCCCC3)cc2)NC(=O)N1CCCCCC(=O)O (centres undefined) | -23.6%
15 | COCCNC(=O)[C@@]1(Cc2ccccc2)C=C[C@@H](C)N1C(C)=O | -0.269%
16 | COC(=O)C1(C)C=CC2(CCCCC2)N1C(=O)c1ccccc1 (centres undefined) | 1.31%
17 | CC1(C(=O)NCCN2CCOCC2)C=CCN1C(=O)c1ccccc1 (centres undefined) | 0.834%
18 | COC(=O)CCCCCN1C(=O)NC(c2ccccc2)C(C(=O)OCc2ccccc2)=C1C (centres undefined) | 3.46%
19 | COC(=O)N1[C@H](C)C=C[C@]1(Cc1ccccc1)C(=O)NCc1ccccn1 | -0.534%
20 | CCCCCCN(C(=O)CCCCCN1C(=O)NC(c2ccc(-c3ccccc3)cc2)C(C(=O)OCc2ccccc2)=C1C)C(C(=O)NCCCC)c1ccccn1 (centres undefined) | -17.1%

target: Cytochrome P450 3A4 (Homo sapiens) (UniProt P08684); test: qHTS Assay for Activators of Cytochrome P450 3A4 (AID 885); details: recombinant CYP3A4, Luciferin-PPXE luminescence, 60 min; series mostly up to 57.1 µM; activity change, positive = activation: at the top concentration; also: nearly all actives have a fitted effect of over 65% in size
Sequence (P08684 whole entry, looked up): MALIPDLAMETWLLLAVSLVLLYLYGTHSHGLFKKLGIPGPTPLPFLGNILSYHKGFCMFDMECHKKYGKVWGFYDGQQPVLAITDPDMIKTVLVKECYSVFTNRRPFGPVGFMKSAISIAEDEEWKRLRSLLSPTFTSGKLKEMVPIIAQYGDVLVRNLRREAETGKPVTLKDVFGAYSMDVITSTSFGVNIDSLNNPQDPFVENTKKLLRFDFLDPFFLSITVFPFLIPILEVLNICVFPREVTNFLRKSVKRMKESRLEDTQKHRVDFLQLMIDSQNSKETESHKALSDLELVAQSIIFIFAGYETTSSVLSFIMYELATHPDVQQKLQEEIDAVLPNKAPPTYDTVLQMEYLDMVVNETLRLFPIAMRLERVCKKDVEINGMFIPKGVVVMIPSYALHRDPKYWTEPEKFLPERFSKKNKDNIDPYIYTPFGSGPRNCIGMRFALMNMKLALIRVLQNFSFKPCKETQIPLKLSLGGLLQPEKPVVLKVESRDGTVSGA
Summary of the method: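 Human CYP3A4 dealkylates Luciferin-PPXE to luciferin, which luciferase detection converts to light. Substrate was at its KM (25uM), buffer 200mM KPO4, reaction 60 min at RT.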

Row | Structure (SMILES) | activity change, positive = activation
21 | CC(=O)N1[C@H](C)C=C[C@]1(Cc1ccccc1)C(=O)NCc1ccccn1 | -50.6%
22 | COC(=O)CNC(=O)C1(CC(C)C)C=CCN1C(=O)c1ccccc1 (centres undefined) | -47.2%
23 | COCCNC(=O)C1(CC(C)C)C=CCN1C(=O)c1ccccc1 (centres undefined) | -51.2%
24 | COc1ccc(CNC(=O)C(C)Cc2ccccc2)cc1O (centres undefined) | -57.2%
25 | COCCNC(=O)C1(CC(C)C)C=CCN1C(=O)OC (centres undefined) | -47.7%
26 | CC(=O)N1CC=CC1(C)C(=O)O (centres undefined) | -34.4%
27 | CCCCCCN(C(=O)CCCCCN1C(=O)NC(c2ccc(-c3ccccc3)cc2)C(C(=O)OCc2ccccc2)=C1C)C(C(=O)NCCCC)c1cccc(C(=O)OC)c1 (centres undefined) | -56.2%
28 | CNC(=O)C1(C)C=CC2(CCCCC2)N1C(C)=O (centres undefined) | -48.5%
29 | CC(=O)N1[C@H](C)C=C[C@]1(Cc1ccccc1)C(=O)O | -32.1%
30 | COCCNC(=O)[C@H](C)/C=C/C(NC(=O)OCc1ccccc1)c1ccc(C(=O)OC)cc1 (some centres undefined) | -55.9%
31 | CC1=C(C(=O)OCc2ccccc2)C(c2ccc(C(F)(F)F)cc2)NC(=O)N1CCCCCC(=O)O (centres undefined) | -37.2%
32 | CC(=O)N1CC=CC1(C)C(=O)NCC1CC1 (centres undefined) | -36.4%
33 | CCCCNC(=O)C(c1ccc(OCC(=O)OC)c(C(=O)OC)c1)N(CCOC)C(=O)CCCCCN1C(=O)NC(c2ccc(-c3ccccc3)cc2)C(C(=O)OCc2ccccc2)=C1C (centres undefined) | -46.4%
34 | CC1=C(C(=O)OCc2ccccc2)C(c2ccc(C3CCCCC3)cc2)NC(=O)N1CCCCCC(=O)O (centres undefined) | -52.8%
35 | COCCNC(=O)[C@@]1(Cc2ccccc2)C=C[C@@H](C)N1C(C)=O | -33.6%
36 | COC(=O)C1(C)C=CC2(CCCCC2)N1C(=O)c1ccccc1 (centres undefined) | -46.1%
37 | CC1(C(=O)NCCN2CCOCC2)C=CCN1C(=O)c1ccccc1 (centres undefined) | -51.1%
38 | COC(=O)CCCCCN1C(=O)NC(c2ccccc2)C(C(=O)OCc2ccccc2)=C1C (centres undefined) | -50.1%
39 | COC(=O)N1[C@H](C)C=C[C@]1(Cc1ccccc1)C(=O)NCc1ccccn1 | -54.1%
40 | CCCCCCN(C(=O)CCCCCN1C(=O)NC(c2ccc(-c3ccccc3)cc2)C(C(=O)OCc2ccccc2)=C1C)C(C(=O)NCCCC)c1ccccn1 (centres undefined) | -57.3%

target: Lethal(3)malignant brain tumor-like protein 1 (Homo sapiens) (UniProt Q9Y468); test: qHTS Assay for the Inhibitors of L3MBTL1: Hit Validation (AID 540279); details: L3MBTL1 methyl-lysine binding inhibition, biochemical qHTS; also: potency is read from the fitted curve at half-maximal effect; nearly all actives have a fitted effect of over 70% in size
Sequence (Q9Y468 whole entry, looked up): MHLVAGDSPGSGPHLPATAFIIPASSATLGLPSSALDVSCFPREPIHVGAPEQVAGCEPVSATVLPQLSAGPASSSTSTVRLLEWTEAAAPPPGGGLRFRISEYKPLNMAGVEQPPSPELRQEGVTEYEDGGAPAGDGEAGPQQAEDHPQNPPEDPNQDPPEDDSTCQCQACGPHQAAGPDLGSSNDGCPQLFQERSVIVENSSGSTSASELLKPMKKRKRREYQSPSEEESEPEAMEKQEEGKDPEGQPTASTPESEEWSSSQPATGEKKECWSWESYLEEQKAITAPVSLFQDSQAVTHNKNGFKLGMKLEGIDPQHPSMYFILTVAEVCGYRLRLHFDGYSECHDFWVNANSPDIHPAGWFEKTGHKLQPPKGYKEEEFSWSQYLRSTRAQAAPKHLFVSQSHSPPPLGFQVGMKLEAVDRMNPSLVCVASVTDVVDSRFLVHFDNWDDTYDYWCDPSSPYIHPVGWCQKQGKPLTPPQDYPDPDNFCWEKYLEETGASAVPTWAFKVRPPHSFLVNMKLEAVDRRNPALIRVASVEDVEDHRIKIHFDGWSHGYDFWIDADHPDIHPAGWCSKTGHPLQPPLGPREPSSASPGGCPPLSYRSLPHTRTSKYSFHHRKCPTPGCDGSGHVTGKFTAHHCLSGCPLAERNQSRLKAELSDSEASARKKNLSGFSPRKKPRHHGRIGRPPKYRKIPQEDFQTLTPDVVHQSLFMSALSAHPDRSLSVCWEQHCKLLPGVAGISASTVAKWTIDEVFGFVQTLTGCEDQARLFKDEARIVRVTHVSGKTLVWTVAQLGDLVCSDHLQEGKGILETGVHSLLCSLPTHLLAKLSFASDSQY
Description: The histone code is comprised of many post-translational modifications that occur mainly in histone tail peptides. The identity and location of these marks are read by a variety of histone binding proteins that are emerging as important regulators of cellular differentiation and development and are increasingly being implicated in numerous disease states. Small molecule probes that disrupt the interaction between histone binding proteins and chromatin would enable a systematic chemical biology study of proteins that read the histone code and could potentially reveal new targets for drug discovery. However, no such small molecules are known. This dearth of quality molecular probes can largely be attributed to the novelty of the target class and the lack of screening assays. This proposal details the development of the first high-throughput screening assay for the discovery of inhibitors of methyl-lysine binding proteins and how it can be used to initiate a full-scale discovery effort for antagonists of histone binding proteins. Specifically, this work focuses on an AlphaScreen(tm)-based HTS assay for Malignant Brain Tumor (MBT) domain-containing proteins, which bind to the lower methylation states of lysine residues present in histone tail peptides.
To each well, 2 uL of L3MBTL1 protein (final 50 nM) and 1 uL biotinylated histone peptide monomethylated at Lys9 [b-AHA-H3(1-15)K9me1] (final 75 nM) was added using a nanoliter dispenser. Formation of a protein-peptide complex proceeded at room temperature for 30 min. A Kalypsys pin-tool was employed to transfer 23 nL of library compound solution in DMSO to each well. Cefsulodin, found in a pilot screen of the LOPAC library to be a weak inhibitor of L3MBTL1 binding, was used as an intraplate control with a 16-point titration in duplicate. Following a 30 min incubation of the protein-peptide complex with compounds at room temperature, a mixture of 40 ug/mL each streptavidin-coated donor and nickel chelate acceptor AlphaScreen beads (final 10 ug/mL) was added in a 1 uL dispense for a final volume of 4 uL. Plates were incubated, protected from the light for 30 min at room temperature. Microplates were then be read on an EnVision multilabel plate reader using the 1,536 plate HTS AlphaScreen aperture (excitation time 80 ms, measurement time 240 ms).

Row | Structure (SMILES) | Potency
41 | COCCNC(=O)Nc1ccc2nc(-c3ccco3)c(-c3ccco3)nc2c1 | 1.89 µM (active)
42 | CC(C)(C)OC(=O)NCCCCCNC(=O)c1[nH]cnc1C(=O)Nc1nccs1 | 7.52 µM (active)
43 | Oc1ccc(N=Nc2nccs2)c(O)c1 | 16.8 µM (active)
44 | COc1cccc2c(C)c(C(=O)O)[nH]c12 | 5.97 µM (active)
45 | O=C(COC(=O)c1ccc(F)cc1F)Nc1ncccn1 | 5.97 µM (active)
46 | CCN(C(=O)Cc1nc(N)n[nH]1)C1(C(=O)Nc2ccccc2)CCCCC1 | 26.7 µM (active)
47 | COc1ccc(Cc2nnc(NC(=O)Cc3cccs3)s2)cc1 | 1.19 µM (active)
48 | CSc1nnc(SCc2nc3sc(C(=O)O)c(C)c3c(=O)[nH]2)s1 | 0.532 µM (active)
49 | Cn1c2ccccc2c(=O)c2c(=O)n(Cc3ccco3)c(COc3ccccc3)nc21 | 7.52 µM (active)
